Reference: the supplement of paper PMC8728848
Only a selection was taken, and the strongest signals are over-represented in it overall.

Columns and labels:
Assay in all cases: glycan array binding signal (z-score within array); higher = stronger binding
Conditions in all cases: glycan notation: IUPAC condensed, linker removed
Gal3S(b1-4)Glc = molecular target: Gal3S(b1-4)Glc
Method in brief: (§1)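 Glycan array data were curated from 3228 arrays in the Consortium for Functional Glycomics database and kept only where the protein sequence was available. Glycan names were converted to IUPAC-condensed notation, and columns mapping to the same glycan were averaged. The binding signal is a within-array Z-score, averaged across arrays of the same protein sequence at different concentrations or buffers and across linkers. Negative Z-scores can be read as non-binding.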

[1] = molecular target: Gal3S(b1-4)[Fuc(a1-3)]GlcNAc6S
Method in brief: as §1

[2] = molecular target: GalNAc(b1-3)Gal(a1-4)Gal(b1-4)GlcNAc(b1-3)Gal(b1-4)Glc
Method in brief: as §1

GalNAc(b1-4)Gal(b1-4)Glc = molecular target: GalNAc(b1-4)Gal(b1-4)Glc
Method in brief: as §1

[3] = molecular target: GlcNAc(b1-2)Man(a1-3)[GlcNAc(b1-2)Man(a1-6)]Man(b1-4)GlcNAc(b1-4)[Fuc(a1-6)]GlcNAc
Method in brief: as §1

[4] = molecular target: GlcNAc(b1-2)[GlcNAc(b1-6)]Man(a1-6)[GlcNAc(b1-2)Man(a1-3)]Man(b1-4)GlcNAc(b1-4)GlcNAc
Method in brief: as §1

[5] = molecular target: GlcNAc(b1-3)Gal(b1-4)GlcNAc(b1-2)[GlcNAc(b1-3)Gal(b1-4)GlcNAc(b1-6)]Man(a1-6)[GlcNAc(b1-3)Gal(b1-4)GlcNAc(b1-2)Man(a1-3)]Man(b1-4)GlcNAc(b1-4)GlcNAc
Method in brief: as §1

[6] = molecular target: GlcNAc(b1-3)Gal(b1-4)GlcNAc(b1-3)Gal(b1-4)GlcNAc(b1-3)GalNAc
Method in brief: as §1

[7] = molecular target: Man(a1-3)[Man(a1-6)]Man(b1-4)GlcNAc(b1-4)GlcNAc
Method in brief: as §1

[8] = molecular target: Man(a1-3)[Man(a1-6)]Man(b1-4)GlcNAc(b1-4)[Fuc(a1-6)]GlcNAc
Method in brief: as §1

[9] = molecular target: Neu5Ac(a2-3)Gal(b1-3)GlcNAc(b1-2)Man
Method in brief: as §1

[10] = molecular target: Neu5Ac(a2-3)Gal(b1-3)GlcNAc(b1-6)GalNAc
Method in brief: as §1

[11] = molecular target: Neu5Ac(a2-3)Gal(b1-3)[Fuc(a1-4)]GlcNAc
Method in brief: as §1

[12] = molecular target: Neu5Ac(a2-3)Gal(b1-3)[Fuc(a1-4)]GlcNAc(b1-3)Gal(b1-3)[Fuc(a1-4)]GlcNAc
Method in brief: as §1

[13] = molecular target: Neu5Ac(a2-3)Gal(b1-4)GlcNAc(b1-2)[Neu5Ac(a2-3)Gal(b1-4)GlcNAc(b1-6)]Man(a1-6)[Neu5Ac(a2-3)Gal(b1-4)GlcNAc(b1-2)Man(a1-3)][GlcNAc(b1-4)]Man(b1-4)GlcNAc(b1-4)GlcNAc
Method in brief: as §1

[14] = molecular target: Neu5Ac(a2-3)Gal(b1-4)GlcNAc(b1-3)Gal(b1-4)GlcNAc(b1-2)Man(a1-3)[Neu5Ac(a2-3)Gal(b1-4)GlcNAc(b1-3)Gal(b1-4)GlcNAc(b1-2)Man(a1-6)]Man(b1-4)GlcNAc(b1-4)GlcNAc
Method in brief: as §1

[15] = molecular target: Neu5Ac(a2-3)Gal(b1-4)[Fuc(a1-3)]GlcNAc(b1-3)GalNAc
Method in brief: as §1

[16] = molecular target: Neu5Ac(a2-3)Gal6S(b1-4)GlcNAc
Method in brief: as §1

[17] = molecular target: Neu5Ac(a2-3)Gal6S(b1-4)[Fuc(a1-3)]GlcNAc
Method in brief: as §1

[18] = molecular target: Neu5Ac(a2-3)[Neu5Ac(a2-6)]GalNAc
Method in brief: as §1

[19] = molecular target: Neu5Ac(a2-6)Gal(b1-4)GlcNAc(b1-2)Man(a1-3)[GlcNAc(b1-4)][Neu5Ac(a2-6)Gal(b1-4)GlcNAc(b1-2)Man(a1-6)]Man(b1-4)GlcNAc(b1-4)GlcNAc
Method in brief: as §1

[20] = molecular target: Neu5Ac(a2-6)Gal(b1-4)GlcNAc(b1-2)Man(a1-3)[Neu5Ac(a2-6)Gal(b1-4)GlcNAc(b1-2)Man(a1-6)]Man(b1-4)GlcNAc(b1-4)GlcNAc
Method in brief: as §1

[21] = molecular target: Neu5Ac(a2-6)Gal(b1-4)GlcNAc(b1-2)Man(a1-6)[Gal(b1-4)GlcNAc(b1-2)Man(a1-3)]Man(b1-4)GlcNAc(b1-4)GlcNAc
Method in brief: as §1

[22] = molecular target: Neu5Ac(a2-6)Gal(b1-4)GlcNAc(b1-2)[Neu5Ac(a2-6)Gal(b1-4)GlcNAc(b1-4)]Man(a1-3)[GlcNAc(b1-4)][Neu5Ac(a2-6)Gal(b1-4)GlcNAc(b1-2)[Neu5Ac(a2-6)Gal(b1-4)GlcNAc(b1-6)]Man(a1-6)]Man(b1-4)GlcNAc(b1-4)GlcNAc
Method in brief: as §1

[23] = molecular target: Neu5Ac(a2-8)Neu5Ac(a2-3)[GalNAc(b1-4)]Gal(b1-4)Glc
Method in brief: as §1

[24] = molecular target: Neu5Ac9Ac(a2-6)Gal(b1-4)GlcNAc
Method in brief: as §1

[25] = molecular target: Neu5Gc(a2-6)Gal(b1-4)GlcNAc
Method in brief: as §1

B1: Arath Fbox (Arabidopsis thaliana), NP_178341.1 (protein)
chain: EFTWGRKRRVKSESSPFDSFPEDCISYIISFTNPRDACVAATVSKTFESTVKSDIIWEKFLPADYESLIPPSRVFSSKKELYFSLCNDPVLFDDDKKSVWLEKASGKRCLMLSAMNLSIIWGDNPQYWQWIPIPESRFEKVAKLRDVCWFEIRGRTNTRVLSPRTRYSAYIVFKGVDKCYGFQNVAIEAAVGVVGQEPSRRLICFSEAIRRGRRNVVKPKQREDGWMEIELGEFFNDGGIMDNDEIEMSALETKQLNRKCGLIIQGIEIRPAKILAAAAASFLEQKLISEEDLNSAVDHHHHHH
glycan array binding signal (z-score) (Gal3S(b1-4)Glc): 1
glycan array binding signal (z-score) [1]: 2.7
glycan array binding signal (z-score) [2]: -0.087
glycan array binding signal (z-score) (GalNAc(b1-4)Gal(b1-4)Glc): 0.06
glycan array binding signal (z-score) [3]: 0.585
glycan array binding signal (z-score) [4]: -0.389
glycan array binding signal (z-score) [5]: 0.161
glycan array binding signal (z-score) [6]: -0.761
glycan array binding signal (z-score) [7]: -0.721
glycan array binding signal (z-score) [8]: -0.72
glycan array binding signal (z-score) [9]: -0.092
glycan array binding signal (z-score) [10]: -0.024
glycan array binding signal (z-score) [11]: -0.597
glycan array binding signal (z-score) [12]: 0.221
glycan array binding signal (z-score) [13]: -0.75
glycan array binding signal (z-score) [14]: 2.64
glycan array binding signal (z-score) [15]: 2.69
glycan array binding signal (z-score) [16]: -0.45
glycan array binding signal (z-score) [17]: -0.559
glycan array binding signal (z-score) [18]: -0.205
glycan array binding signal (z-score) [19]: -0.647
glycan array binding signal (z-score) [20]: -0.41
glycan array binding signal (z-score) [21]: 3.21
glycan array binding signal (z-score) [22]: -0.533
glycan array binding signal (z-score) [23]: -0.467
glycan array binding signal (z-score) [24]: -0.681
glycan array binding signal (z-score) [25]: 2.49
